Test results as given in PMC7819943, “Rice protein-binding microarrays: a tool to detect cis-acting elements near promoter regions in rice”.
The full ranking holds about 68,000 sequences; the median of “fluorescence intensity (a.u.)” is about 9,100, and the highest 2% start at about 16,000. The sample as a whole holds a higher share of the highest values than the screen did.

These sequences were tested against OsWRKY34 (Oryza sativa, UniProt Q0JBA9 1-250) (assay: protein-binding microarray (RPBM); PBS, 2% BSA, 51.3 ng/ul salmon testes DNA, 50 uM zinc acetate, 200 nM TF, 25 C, 1 h; high values mean tight binding). Conditions: protein: recombinant; tags: N-terminal polyhistidine and DsRed monomer fusion (pET32a); label: CyDye5-dUTP incorporated in the synthesized complementary strand; 3' TTTTT single-stranded linker to array surface; dsDNA, one strand shown.
Chain of OsWRKY34 (Q0JBA9 entry or part of it): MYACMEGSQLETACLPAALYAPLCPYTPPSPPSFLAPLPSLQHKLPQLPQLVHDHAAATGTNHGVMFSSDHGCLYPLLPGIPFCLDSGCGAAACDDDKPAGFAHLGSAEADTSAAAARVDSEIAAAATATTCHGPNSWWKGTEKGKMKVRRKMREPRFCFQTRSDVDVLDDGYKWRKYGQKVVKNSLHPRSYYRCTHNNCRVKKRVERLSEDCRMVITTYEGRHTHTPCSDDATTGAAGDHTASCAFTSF
In short: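 Binding signal is defined as the fluorescence intensity of each feature in arbitrary units, read on an Axon 4000B scanner. Transcription factors with N-terminal polyhistidine and DsRed fusions came from E. coli BL21-CodonPlus and were purified on Ni–NTA. They were incubated at 200 nM for 1 h at 25 °C on a custom Agilent array that had been made double-stranded with Cy5-dUTP, with 50 µM zinc acetate present, and the array was washed.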

Row | Sequence | binding signal
1 | ACATTCTCTTATACCCATCACAATCATTTGCTCAATAGGGCGGAGTCACCTAGTGCAG | 8620 fluorescence intensity (a.u.)
2 | ATTTCTTACGTTGTTGCAGCTTTGTTTTTTTTGCTTATTTCGGAGTCACCTAGTGCAG | 14900 fluorescence intensity (a.u.)
3 | CGTGTGACTGTTGCCGTGATGGTTTTGATGTTTGTTTTGGCGGAGTCACCTAGTGCAG | 9180 fluorescence intensity (a.u.)
4 | TGGATCTGGTGTGTTAGTTTGGATTTGTGTTTGTCCTTTTCGGAGTCACCTAGTGCAG | 12600 fluorescence intensity (a.u.)
5 | GCCCTTAACGCGATCATGTAACAATGTATCTAAGCCTATACGGAGTCACCTAGTGCAG | 8200 fluorescence intensity (a.u.)
6 | CCGTTGACTTGGATTTGTTCCTTTTTCATTTTTTATCGTTCGGAGTCACCTAGTGCAG | 14700 fluorescence intensity (a.u.)
7 | TTCACGTAACTTACTTGCTCTAATCGTCGGTGGCTGGATCCGGAGTCACCTAGTGCAG | 9270 fluorescence intensity (a.u.)
8 | CATCCAACCATCACACACAGTTAGCATATCAGTAGTCGTTCGGAGTCACCTAGTGCAG | 8210 fluorescence intensity (a.u.)
9 | GGGAGTGTGGAGGTGTTGTGCTGCGGCGTGGGTGTGTTGGCGGAGTCACCTAGTGCAG | 8640 fluorescence intensity (a.u.)
10 | TCGTCGGTGGTGTGGGGAGGAGAAGATGGCCGGAGAGGAACGGAGTCACCTAGTGCAG | 15000 fluorescence intensity (a.u.)
11 | TCTCTCGCCGATTCCGCCACCGCCGCCGCGCCGCGCCTCGCGGAGTCACCTAGTGCAG | 9420 fluorescence intensity (a.u.)
12 | ACCACTCACCTCATGATTTTCGTTGTATTCGTTCCAGTCCCGGAGTCACCTAGTGCAG | 20000 fluorescence intensity (a.u.)
13 | TCTGGTTGATTGATCGATTTGGGGAATTGGGGATCTAGCTCGGAGTCACCTAGTGCAG | 12000 fluorescence intensity (a.u.)
14 | CATGGGAATTTTGGTGGGATGGGGATGGAGAATTGAGCAACGGAGTCACCTAGTGCAG | 8700 fluorescence intensity (a.u.)
15 | AGAAAAGAATCTACAGTACCCACATGGCATACTCTCTTTTCGGAGTCACCTAGTGCAG | 9950 fluorescence intensity (a.u.)
16 | CTCTCTCTCTCTCTGCAGCTAGGCCATATGCATCTCTCCTCGGAGTCACCTAGTGCAG | 9070 fluorescence intensity (a.u.)
17 | CATCTGATCGGCATCGGCATCGTCCTCGTCCTCGGCATCACGGAGTCACCTAGTGCAG | 9990 fluorescence intensity (a.u.)
18 | ATCCACTCCAGTCCCGTCCCGTTTCCTTGCTGCCCGGCCGCGGAGTCACCTAGTGCAG | 9660 fluorescence intensity (a.u.)
19 | AGGGTGGGTTATATTTGAGCTGGTTAGCAAAAACTATAATCGGAGTCACCTAGTGCAG | 17900 fluorescence intensity (a.u.)
20 | CTCGCCTCGCCGCCTTTTCTTCGCCATCTTTTTCGATTTCCGGAGTCACCTAGTGCAG | 18800 fluorescence intensity (a.u.)
21 | CTCTGTAATATATCATTATGACTGCTAATTCGTCTATTTTCGGAGTCACCTAGTGCAG | 8080 fluorescence intensity (a.u.)
22 | GTTCCAGCCGCGTTTCCTCTCGCGGCGGCCTCGCCATTTCCGGAGTCACCTAGTGCAG | 9070 fluorescence intensity (a.u.)
23 | GTACTCCCTCCGTTTCGAAATATTTAACACCGTTGACTTTCGGAGTCACCTAGTGCAG | 17400 fluorescence intensity (a.u.)

Row | Sequence | binding signal
24 | CCGCCGCTCCACCGTCTCAGCCATCGCCACCGCCCGCAGCCGGAGTCACCTAGTGCAG | 8400 fluorescence intensity (a.u.)
25 | GCAAGGTGTACCCGCAGTTCTCACGGTTACCACCATTTTCCGGAGTCACCTAGTGCAG | 8430 fluorescence intensity (a.u.)
26 | AATAATAAGAACGGTCAAACATATGCTAAAAAGTCAACGGCGGAGTCACCTAGTGCAG | 11500 fluorescence intensity (a.u.)
27 | TATCACGATATTCTACCTCGCTCTCATGGGCTAGATCACCCGGAGTCACCTAGTGCAG | 9500 fluorescence intensity (a.u.)
28 | GGCCAATAAGTTCCAGTTCTCTTCTTAAGGCCCATTAGACCGGAGTCACCTAGTGCAG | 61800 fluorescence intensity (a.u.)
29 | GTTTTACATTTGTCCTAAATCAAACATATCTATCTTTGACCGGAGTCACCTAGTGCAG | 8180 fluorescence intensity (a.u.)
30 | CTCCTCGGGCTAAAAGTGGTAATACGCGTTTCTCAAGCTTCGGAGTCACCTAGTGCAG | 9930 fluorescence intensity (a.u.)
31 | TGGCCGGGAGGGTTGGCCCTTGTGGTTTCGGGGTTTGGTTCGGAGTCACCTAGTGCAG | 15900 fluorescence intensity (a.u.)
32 | ATGACCGGCCACCACCATTGCCACCGGCCGATCTCCTCTTCGGAGTCACCTAGTGCAG | 9360 fluorescence intensity (a.u.)
33 | TGTTCTACTTGGCTGTCTCATACTTTTTTTATTTCTCTCTCGGAGTCACCTAGTGCAG | 11200 fluorescence intensity (a.u.)
34 | ACGCGCCGCAACGCAACTTCCATGGACGCATCTGGACCACCGGAGTCACCTAGTGCAG | 8130 fluorescence intensity (a.u.)
35 | CGTTGACTTTTTATCAAATGTTTGACCGTTCGTCTTATTTCGGAGTCACCTAGTGCAG | 28900 fluorescence intensity (a.u.)
36 | AACCTCCAACCTTTTAATTTCTCACGCGACCATGCACGACCGGAGTCACCTAGTGCAG | 8820 fluorescence intensity (a.u.)
37 | CCTTCGTCGACCCTCCGCCGCCGCCGCCGCCGCCGCCGACCGGAGTCACCTAGTGCAG | 8660 fluorescence intensity (a.u.)
38 | ATACGAGCCAAAGACCGTTGACAAGCTAGTCAACAGTCATCGGAGTCACCTAGTGCAG | 8910 fluorescence intensity (a.u.)
39 | GTTGGGGTGGAGGGCTGCTCCAGGTGAGAGGGCTGGGCATCGGAGTCACCTAGTGCAG | 9900 fluorescence intensity (a.u.)
40 | AATTTTTTTTTGCTTACAAAGGGTGAAACTTTCTCTCTCTCGGAGTCACCTAGTGCAG | 8500 fluorescence intensity (a.u.)
41 | CTCCCTCCGTTTCAAAATGTTTGACACCGTTGACTTTTTACGGAGTCACCTAGTGCAG | 28300 fluorescence intensity (a.u.)
42 | ATCCTGCGATTCCACCATATCCAATCCTCGTATCTTGGGTCGGAGTCACCTAGTGCAG | 8310 fluorescence intensity (a.u.)
43 | AGCTTGGTTTCTGGGTTGGGTTGGGTTTGGTTGCGTTGCGCGGAGTCACCTAGTGCAG | 22700 fluorescence intensity (a.u.)
44 | TAATGTATAACGCCGTTAACTTTTTAACAAACGTTTGACCCGGAGTCACCTAGTGCAG | 8430 fluorescence intensity (a.u.)
45 | TTGTTCTTCTTTTTTGGTCTGGTTTTTTTTGTGGTTTCTTCGGAGTCACCTAGTGCAG | 16700 fluorescence intensity (a.u.)
46 | CATTGTGCGCTCTGGAGAGGCTCCAAACCACCATTGTTCGCGGAGTCACCTAGTGCAG | 8090 fluorescence intensity (a.u.)
